{"source": "PubChem BioAssay (NCI)", "note": "About 83,000 compounds went through this panel and 20% of them were active in at least one assay; those are over-represented in the sample as a whole.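 Activity criterion: percent growth below 10, measured after cells in 96-well plates were exposed to a single compound concentration for 48 hours.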 Unmarked numbers belong to inactive results. Calls of active or inactive are those of the source.", "data": [{"tested_on": "MDA-MB-468 breast", "assay": "NCI-60 one-dose screen, 48 h (100 = growth as untreated, 0 = no growth, -100 = all killed)", "settings": "10 µM unless noted", "values": [{"smiles": "CNC(=O)c1cc(Oc2ccc3nc(NC(=O)c4cccc(C(F)(F)F)c4)sc3c2)ccn1", "growth": "106%"}, {"smiles": "Cc1ccc(N(CC2=NCCN2)c2cccc(O)c2)cc1", "growth": "93.3%"}, {"smiles": "CN(C)c1ccc(-c2ccc3c(c2)c(-c2ccccc2)nc(=O)n3C)cn1", "growth": "5.69% (active)"}, {"smiles": "O=c1oc2c(cc1-c1ccccc1)c[n+]([O-])c1ccccc21", "growth": "104%"}, {"smiles": "O=C1NCC2CCCC1C2", "note": "(stereo not given)", "growth": "105%"}, {"smiles": "CC(=O)OC[C@]12CC[C@@H]([C@@H](C)C(N)=O)[C@@H]1[C@H]1CC[C@@H]3[C@@]4(C)CC[C@H](OC(C)=O)C(C)(C)[C@@H]4CC[C@@]3(C)[C@]1(C)CC2", "growth": "-40.4% [100 µM] (active)"}, {"smiles": "O=C([C@H]1C[C@H]1c1ccc(S(F)(F)(F)(F)F)cc1)N1CCN(c2cc(Cl)ccc2C(F)(F)F)CC1", "growth": "58.9%"}, {"smiles": "O=CN1N=C(c2cccc(Nc3ccnc4cc(Cl)ccc34)c2)CC1c1ccccc1", "note": "(stereo not given)", "growth": "13%"}, {"smiles": "COc1cc(-c2nn(-c3cccc(NC(=O)Nc4ccc(Cl)c(Cl)c4)c3)cc2-c2ccncc2)ccc1Cl", "growth": "2.14% (active)"}, {"smiles": "O=c1c2cc(F)ccc2sc2c(N3CCCCC3)nc3ccccc3c12", "growth": "95.6%"}, {"smiles": "Cc1nc(Nc2nc3ccccc3o2)nc(-c2cccc([N+](=O)[O-])c2)c1C(=O)Nc1ccc(F)c(Cl)c1", "growth": "-2.01% (active)"}, {"smiles": "O=C1/C(=C\\c2cccn2Cc2ccccc2)c2ccccc2N1c1c(Cl)cccc1Cl", "growth": "-77.5% (active)"}, {"smiles": "O=C1Cc2cc(O)ccc2O1", "growth": "103%"}, {"smiles": "Cc1cc(Oc2ccccc2)ccc1Nc1ncnc2ccc(-c3cnc(Cl)c(NS(C)(=O)=O)c3)cc12", "growth": "-18.9% (active)"}, {"smiles": "CN(C)c1ccc(C(=O)c2ccc(N(C)C)c(N)c2)cc1N", "growth": "-20.9% (active)"}, {"smiles": "COc1ccc(NC(=O)c2sc3nc(C)c(C(O)c4ccc(OC)cc4)cc3c2N)cc1", "note": "(stereo not given)", "growth": "24.8%"}, {"smiles": "NC1CCC(Nc2nc(NCc3ccc(-c4cccs4)nc3)c3ncn(C4CCCC4)c3n2)CC1", "note": "(stereo not given)", "growth": "-65.8% (active)"}, {"smiles": "OCc1cnccc1NC12CC3CC(CC(C3)C1)C2", "growth": "99.2%"}, {"smiles": "N#Cc1c(-c2ccc(F)cc2)nc2c(C#N)c(Nc3ccccc3)nn2c1N", "growth": "103%"}, {"smiles": "O=C(COc1ccccc1)N1N=C(c2ccc(Cl)cc2)CC1c1c[nH]c2ccccc12", "note": "(stereo not given)", "growth": "85.7%"}, {"smiles": "C=C(C)[C@@H]1CC[C@]2(C(=O)N3CCNCC3)CC[C@]3(C)[C@H](CC[C@@H]4[C@@](C)(CCC(=O)N5CCNCC5)[C@H](C(=C)C)CC[C@]43C)[C@@H]12", "growth": "49.5%"}, {"smiles": "CCC#CC[C@H](O)C/C=C1/C(=O)C=C[C@@H]1C/C=C\\CCCC(=O)OC", "growth": "12.4%"}, {"smiles": "COc1ccc(C(=O)/C=C/c2c(Cl)c3c(c(OC)c2Cl)OCC(=O)N3)cc1", "growth": "12.4%"}, {"smiles": "CN(C)/C(N)=N/N=C(\\c1ccccc1)c1ccccn1", "growth": "95.8%"}, {"smiles": "N#CC1=C(NC=O)Oc2c(ccc3ccccc23)C1c1ccccc1", "note": "(stereo not given)", "growth": "12%"}, {"smiles": "CCN1C(=O)N(CC)C2C1NN=c1s/c(=C\\c3cccc(F)c3)c(=O)n12", "note": "(stereo not given)", "growth": "-21.8% (active)"}, {"smiles": "O=C(/C=C/c1ccccc1)c1cccc2ccccc12", "growth": "-2.6% (active)"}, {"smiles": "Clc1ccc2c(OCCCN3CCOCC3)c3oc4ccccc4c3nc2c1", "growth": "21.1%"}, {"smiles": "CNc1nc(NC2CCCC2)nc(Sc2ccc(OC)cc2)n1", "growth": "42.5% [100 µM]"}, {"smiles": "O=C(O)[C@@H]1c2ccccc2-c2ccccc2[C@H]1C(=O)O", "growth": "97.5%"}, {"smiles": "CC(C)(C)OC(=O)NCc1ccc(CNc2c([N+](=O)[O-])cnc3ccccc23)cc1", "growth": "22.2%"}, {"smiles": "COc1cc2c3c(c1)nc(C)n3CCC2", "growth": "99.6%"}, {"smiles": "Cc1c(O)cnc2nn(-c3ccccc3)c(=N)n12", "growth": "108%"}, {"smiles": "COC(=O)c1ccc2c(c1)nc(-c1ccc(O)c(OC)c1)n2-c1cc(C(C)(C)C)[nH]n1", "growth": "104%"}, {"smiles": "O=C(O)c1ccccc1C(=O)Nc1ccc(Cl)cc1", "growth": "120%"}, {"smiles": "NC(=O)c1cc(I)ccc1NC(=O)COc1ccccc1", "growth": "30.3%"}, {"smiles": "CN1CCN(Cc2ccc(NC(=O)c3cncc(C#Cc4cnc(N)c5ccccc45)c3)cc2C(F)(F)F)CC1", "growth": "-80.8% (active)"}, {"smiles": "CSc1nc2sc3c(c2c(=O)n1-c1ccc(C(C)C)cc1)CCC(=O)C3", "growth": "-16.5% (active)"}, {"smiles": "Cc1cc([N+](=O)[O-])c(C)cc1C(=O)O", "growth": "109%"}, {"smiles": "CCOC(=O)n1cc(-c2nonc2-c2cn(C)c3ccc(OC)cc23)c2cc(F)ccc21", "growth": "87.3%"}]}]}
